This passage reports median seed-adjusted z-score results from PubChem BioAssay AID1347426 (Functional Genomics Laboratory (NCATS/FGL), 2020).

In all, about 31,000 sequences went through this assay and about 1,400 (4.5%) were called active.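 How the source made its calls: active means median seed-adjusted z-score above 1 or below -1; inactive means the rest.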 This excerpt belongs to a sample that is enriched for actives.

The assay can be described thus: Novel Modifiers of Survival Motor Neuron (SMN) Protein: Gene Identification via Genome-wide siRNA Screen.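 Further: luminescence tracks full-length SMN protein made from the SMN2 reporter.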 To be noted: HEK293T SMN2-luciferase reporter, siRNA knockdown, 72 h; actives lie on both sides. In a few lines: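 Steps: spot 1 pmol siRNA, add Lipofectamine RNAiMax in serum-free DMEM, seed HEK293T SMN2–luciferase reporter cells; incubate 72 h at 37 °C; add ONE-Glo; normalize luminescence to control siRNA, log10, MAD. Candidates: |MAD| > 1.0.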
Turning to CUAUCACUGUCUCAAGUCATT against ITGA10, the median seed-adjusted z-score was 0.378 (inactive).

As to CAUCAUCCAUGGUAGCUUUTT against DUOX1, the median seed-adjusted z-score was -1.09 (active).

Take GAGUUUAAGCGCAAGCAUATT against HSPA8: the median seed-adjusted z-score is 0.462 (inactive).

For GGGAAGAUAUUUGUCAGCATT against PLXNA2, the median seed-adjusted z-score was 0.308 (inactive).

For the sequence CCCUGUUAUGUCAAGCUUATT against SYNPR, the median seed-adjusted z-score is 0.257 (inactive).

As for GAACCUUCGGGAGAACCUUTT against FKBPL, the median seed-adjusted z-score is -1.11 (active).

For GGAGAUGCACAACAUCUUATT against PIP4K2B, the median seed-adjusted z-score is 0.17 (inactive).

For the sequence GCCUUACUCUGAUCUGGUATT against IL1RAP, the median seed-adjusted z-score was -0.23 (inactive).

For AGUACAUCGCGGAUCUGUATT against RCN3, the median seed-adjusted z-score was -2.44 (active).

Take GGUUGGUCUCCUCUUCAUATT against PSMD10: the median seed-adjusted z-score was 0.265 (inactive).

Take CUACUAUCCUGGUUCUGGATT against PROS1: the median seed-adjusted z-score was 0.436 (inactive).

On to GUCAUCAACGGAAACAUAATT against EIF3G, for which the median seed-adjusted z-score was -0.198 (inactive).

ACAUGGUUAUUCCCAGUGATT against AKR1CL2: the median seed-adjusted z-score was -0.949 (inactive).

In the case of CAUCCACACUUCUCCAGAATT against HK1, the median seed-adjusted z-score is -0.129 (inactive).

For the sequence UGUGGAGAAUGACUACAUATT against SPRY4, the median seed-adjusted z-score was -1.23 (active).

CAGUUGAUAUUCAUAAAGATT against ABI2: the median seed-adjusted z-score is -0.0392 (inactive).

CCUCAGGGAAGUACCCAAATT against RNASE8: the median seed-adjusted z-score was 0.00771 (inactive).

Regarding GGGUCUUACUGAUUCCACATT against A4GNT, the median seed-adjusted z-score is 0.213 (inactive).

For GCUGCAACCUUGACUACUATT against RRM1, the median seed-adjusted z-score is -5.51 (active).

As for GUAACAACAAAUACUCAUATT against KCTD10, the median seed-adjusted z-score is -0.506 (inactive).

Turning to AGAUGAAGCUGCAAGUGUATT against COX10, the median seed-adjusted z-score is 0.339 (inactive).

Turning to CCGCAGUGGAAAUACCAUATT against ANGEL1, the median seed-adjusted z-score is -0.332 (inactive).

Consider GCAUGUACCAGGUUCAGUATT against LRFN1, for which the median seed-adjusted z-score is 0.605 (inactive).

CGAUAUGGAAAAUCCCUAUTT against ANXA10: the median seed-adjusted z-score is 0.0445 (inactive).

In the case of GAGGUGAACUGGAAGCGAATT against MBOAT1, the median seed-adjusted z-score is -1.22 (active).

On to GCAUUUGCAAUGAAGGCUATT against DNER, for which the median seed-adjusted z-score was -0.316 (inactive).

As for AGAUUGUCCUCAACUUCAATT against NRP2, the median seed-adjusted z-score is 0.477 (inactive).

In the case of CAGUCGAUGUCCAUGAAUATT against LRRN1, the median seed-adjusted z-score was -0.407 (inactive).

Consider GCGAGUGUCUUGAAGUAUATT against PLAA, for which the median seed-adjusted z-score is -0.192 (inactive).

For the sequence GCAAGACUUUUGGUCGAAATT against ZNF816A, the median seed-adjusted z-score is 0.39 (inactive).

For the sequence UGAUGGAAGUUGUCACUUATT against BLK, the median seed-adjusted z-score is -0.274 (inactive).

Take GAUGAUGACUUACAUAGAATT against TRRAP: the median seed-adjusted z-score is -1.25 (active).

For the sequence GGAGGUCUAUAUUAUAAGATT against CFHR4, the median seed-adjusted z-score is -0.0972 (inactive).

Consider GAAGCUUGAGGAACACGAATT against GOLGB1, for which the median seed-adjusted z-score was 0.0851 (inactive).

Regarding GAAUCACCAUUUAAGUGCATT against PDE1C, the median seed-adjusted z-score is 0.157 (inactive).

GGAUAACACUAAGUUUAGATT against SFRS1: the median seed-adjusted z-score is -1.66 (active).

Regarding CAAGGACAAAUUUCCCGUUTT against HOXD8, the median seed-adjusted z-score was -0.883 (inactive).

Consider GGACUACACGUACUUCUCATT against KIRREL3, for which the median seed-adjusted z-score is -0.206 (inactive).

As for CCAUAUUAAUGUCCAUGAUTT against PCDHB7, the median seed-adjusted z-score was 0.365 (inactive).

On to GGUGUUUGAUAUUCGAAUUTT against USP40, for which the median seed-adjusted z-score is 0.00437 (inactive).

Consider GCCUAGAGGAUACCCAAAATT against NPVF, for which the median seed-adjusted z-score is 0.588 (inactive).

As for GAACACUCUAUGUCUAAUATT against MYNN, the median seed-adjusted z-score was 0.0702 (inactive).

For CUAUUAACAUGGUGACAGATT against EIF4A1, the median seed-adjusted z-score was -1.05 (active).

For ACAAUUAUUGGAAAGAGAATT against SPRYD5, the median seed-adjusted z-score was 0.151 (inactive).

Turning to GGACAUGACAGCAACCUUUTT against EGR1, the median seed-adjusted z-score is 0.0836 (inactive).

Turning to GGACAAGAAUUUUGCCUUUTT against U2AF2, the median seed-adjusted z-score is 2.14 (active).

Take CCAUUGUUCCAGACUUCUUTT against CMBL: the median seed-adjusted z-score was 0 (inactive).

As to GGUCACGGAUUGCUUUUUATT against DUS1L, the median seed-adjusted z-score was 0.0698 (inactive).

As for GGAUGUCCAGAGGCACUAATT against POLA2, the median seed-adjusted z-score was -0.114 (inactive).

In the case of UCUUCGAGCAAGAAACUAATT against CD9, the median seed-adjusted z-score is -1.02 (active).

As for GCAGACAAGUCAACCGUGATT against FRK, the median seed-adjusted z-score is -0.14 (inactive).

As for AGCAGAAGAUGGUAGAUGATT against VIL1, the median seed-adjusted z-score was 0.368 (inactive).

Consider GGACAGAUCUUACCCAUCUTT against TRIM59, for which the median seed-adjusted z-score is 0.941 (inactive).

Take CGACAAGAUCAAAUACCCATT against LZTR1: the median seed-adjusted z-score is 0.293 (inactive).

Turning to ACAUCGUAGUGGGACGAAUTT against EXOSC2, the median seed-adjusted z-score was -0.0798 (inactive).

Consider CCAUGUUUCUCAUUAGUGUTT against NTSR1, for which the median seed-adjusted z-score was -1.1 (active).

For the sequence CAUUCGGAGAAGUCGCAAATT against DDX59, the median seed-adjusted z-score was -0.859 (inactive).

As to GGAGAGGAUUAUUUCCGCATT against SDR9C7, the median seed-adjusted z-score was 0 (inactive).

Regarding GGGAAAAAGUUCUUGCGUATT against USP12, the median seed-adjusted z-score was 0.121 (inactive).

Regarding CAUUAGCAGAUAUACUAUUTT against EEF1E1, the median seed-adjusted z-score was -1.45 (active).

In the case of UCCUAUCAGAAGUUGCAUATT against RKHD4, the median seed-adjusted z-score was 0.0683 (inactive).

Regarding GGCCUACGUUUGAAAGACATT against ZNF792, the median seed-adjusted z-score is 0 (inactive).

For the sequence GAAGAUAUGCAACAGCCUATT against UNC5B, the median seed-adjusted z-score was -0.0207 (inactive).

As to GGUAUAAACGCGUCCAGCATT against MAFB, the median seed-adjusted z-score is 0.674 (inactive).

On to GGAUACUUCAGGACUAGAATT against PNN, for which the median seed-adjusted z-score is 1.29 (active).

On to GGCUAUACAUGGAUAGCAATT against SLITRK1, for which the median seed-adjusted z-score is 0.215 (inactive).

Take CUAUAGUGGUUCAUCACAATT against GCNT1: the median seed-adjusted z-score is 0.463 (inactive).

GCCCAAACUGAGUACAACUTT against PLA2G10: the median seed-adjusted z-score is 1.07 (active).

Consider GAUUGGUGGUUGGAACAUUTT against ECE2, for which the median seed-adjusted z-score was 0.794 (inactive).

On to CUAAUUUACUAUUACGCUUTT against F2R, for which the median seed-adjusted z-score was -0.392 (inactive).

CUCCUGCAGUUGAAGGUGATT against FKBP8: the median seed-adjusted z-score was -0.304 (inactive).

Regarding CAAUGGAACUUUAGAUUAUTT against PCDHA11, the median seed-adjusted z-score was 0.582 (inactive).

Take GCAUCUUUUGGAGAUCGAATT against TC2N: the median seed-adjusted z-score was 0.461 (inactive).

On to GGAGACUUCUUACCCACCATT against PSMD4, for which the median seed-adjusted z-score is 1.46 (active).

CAAAGAUCAUGAUAUUCCATT against JUB: the median seed-adjusted z-score was -0.0898 (inactive).

Regarding CAUUCUAUGGGAUACCCUATT against SYT4, the median seed-adjusted z-score is -0.354 (inactive).

In the case of GAAAUCUUCUUGAGUGUAATT against GPR141, the median seed-adjusted z-score is -0.777 (inactive).

As to CAAGGACAACUCAAACUUATT against PRKACA, the median seed-adjusted z-score was -0.137 (inactive).

CCAAGGUUUUGGAUAGCAATT against RHBDL2: the median seed-adjusted z-score is 0.0701 (inactive).

On to GAGUCAGGAUCGCAAGUCATT against SAFB2, for which the median seed-adjusted z-score is 0.0394 (inactive).

For the sequence UCUACGACGUGGACGGUAATT against RCVRN, the median seed-adjusted z-score is 0.562 (inactive).

Take GGGACUUUUGCAAAGGAAATT against CLEC5A: the median seed-adjusted z-score was -1.07 (active).

For AAGACAAGCUAAAAAUGAUTT against YWHAE, the median seed-adjusted z-score is 1.38 (active).

As for GUACCCAAGUAACAACUGUTT against CXCL11, the median seed-adjusted z-score was -0.135 (inactive).

With AGCACAUCUCGGUCCUCCATT against MAPK8IP2, the median seed-adjusted z-score was 0.284 (inactive).

Consider GCAGUUAGAUGUCAGGACATT against PPIA, for which the median seed-adjusted z-score was 0.0169 (inactive).

With GGAGUCAAGUGAAGCAGAATT against L3MBTL2, the median seed-adjusted z-score is -0.312 (inactive).

Regarding CGGAUUGUCUAUUGCAUCATT against CALCRL, the median seed-adjusted z-score is 0.28 (inactive).

Consider CAUGGAAGAUCUGACCAUATT against MEOX2, for which the median seed-adjusted z-score is 1.36 (active).

In the case of CAUUGAGAAUAAUAACAGATT against PPP3CA, the median seed-adjusted z-score is 0.74 (inactive).

Take GCUCAAGGCAUUCUACAAATT against SLC25A1: the median seed-adjusted z-score is 0.252 (inactive).

For the sequence GAAUUUGCGAUGUACUUAATT against CSNK1A1, the median seed-adjusted z-score was -0.608 (inactive).

With GCCUUCUUCUUAUGCAAGATT against ACTL6B, the median seed-adjusted z-score is 0.0703 (inactive).

Consider CCUUCAUCCGUAUCAUGGATT against POLD1, for which the median seed-adjusted z-score was -0.715 (inactive).

As for GAACUGACAUGGGAAGAUUTT against DUOX1, the median seed-adjusted z-score is -1.09 (active).

On to GAAAAUCGAAAGACUAAAATT against UTP11L, for which the median seed-adjusted z-score is -0.755 (inactive).

For AGAAGAUUCUUGUAUUUAUTT against IL24, the median seed-adjusted z-score is -0.125 (inactive).

With CAGUUAUGUUCUACGCAGATT against KCND2, the median seed-adjusted z-score is -0.245 (inactive).

For the sequence GGACGACCGUGUAUAGUUUTT against RFESD, the median seed-adjusted z-score is -0.503 (inactive).

Regarding GAGUCAAAUUUGUGAAGAATT against GLO1, the median seed-adjusted z-score is -0.0827 (inactive).

AAACAAUUCCAGUCCAGUUTT against IL8RA: the median seed-adjusted z-score is 0.316 (inactive).

Turning to CCUCAACUCUAAAUACUCATT against ZNF716, the median seed-adjusted z-score is 0 (inactive).

Turning to CCUUCAAGCUGCAGACUAATT against THBS4, the median seed-adjusted z-score is -0.28 (inactive).

In the case of GAUUCCCUGCAUCAACUAATT against SQLE, the median seed-adjusted z-score was -1.14 (active).

Take GGAGUACCAUAGAUACAGATT against PPIG: the median seed-adjusted z-score is -0.0192 (inactive).

Take GCAUAAAACUGAAGGUGGATT against PTPRN: the median seed-adjusted z-score is -0.272 (inactive).

Take CGGGUGCACUACUACAUCUTT against GBGT1: the median seed-adjusted z-score was 0.48 (inactive).

With GCAUACAUCAUGACCGUCATT against DUSP22, the median seed-adjusted z-score was 0 (inactive).

On to GGACAAAGACUGUCGCCUATT against DHX35, for which the median seed-adjusted z-score was -0.066 (inactive).
